Columns and labels:
Test in all cases: log2 ratio of Biotin-Ahx-Ub-VS probe labelling (compound/DMSO); higher = less target engagement, active = hit call of the paper (q ≤ 0.05, log2 ratio ≤ -1)
Conditions in all cases: treatment time: 3 h
[1] = compound: CCC1N(CCc2sccc12)C(=O)CCl
How it was run: (§1)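 HEK293T lysate (495 µg per sample, in Tris/CHAPS/IGEPAL buffer with protease inhibitors) was exposed in triplicate to compound at 50 or 200 µM, or to DMSO, for 3 h, then to Biotin-Ahx-Ub-VS (0.5 µM final) for 1 h. The labelled DUBs were enriched on NeutrAvidin, digested with LysC and trypsin, and analysed by diaPASEF LC-MS/MS. Average base-two log ratios of compound over DMSO came from median-normalised label-free quantities by unpaired t-test. Only proteins with at least 2 unique peptides were used.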

[2] = compound: CN1c2ccccc2C(CS1(=O)=O)NC(=O)CCl
How it was run: as §1

[3] = compound: Cl.ClCC(=O)N1CCc2ncncc2C1
How it was run: as §1

[4] = compound: Cl.Cn1ncc2C(CCCc12)NC(=O)CCl
How it was run: as §1

[5] = compound: ClCC(=O)NC1CCOc2ccccc12
How it was run: as §1

[6] = compound: ClCC(=O)NC1CCCc2ccccc12
How it was run: (§2)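 These values are averaged ratios of compound to vehicle, tested by unpaired t-test. HEK293T lysate (495 µg per sample) was preincubated in triplicate with compound across a concentration series or vehicle for 3 h and then with Biotin-Ahx-Ub-VS at 0.5 µM final for 1 h. Deubiquitinases carrying the probe were NeutrAvidin-enriched, digested with LysC and trypsin, and measured by diaPASEF LC-MS/MS. Ratios are expressed as log2 from global-median-normalised Spectronaut label-free quantities, and only proteins with two or more unique peptides were included.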

[7] = compound: ClCC(=O)N[C@@H]1CCCc2ccccc12
How it was run: as §2

[8] = compound: ClCC(=O)N[C@H]1CCCc2ccccc12
How it was run: as §2

[9] = compound: CCC1N(CCc2cc(OC)c(Cl)cc12)C(=O)CCl
How it was run: as §1

[10] = compound: CCCC1N(CCc2cc(OC)c(OC)cc12)C(=O)CCl
How it was run: as §1

Measured: log2 ratio of Biotin-Ahx-Ub-VS probe labelling

USP19 (UniProt O94966)
Sequence of UniProt O94966 (O94966 whole entry): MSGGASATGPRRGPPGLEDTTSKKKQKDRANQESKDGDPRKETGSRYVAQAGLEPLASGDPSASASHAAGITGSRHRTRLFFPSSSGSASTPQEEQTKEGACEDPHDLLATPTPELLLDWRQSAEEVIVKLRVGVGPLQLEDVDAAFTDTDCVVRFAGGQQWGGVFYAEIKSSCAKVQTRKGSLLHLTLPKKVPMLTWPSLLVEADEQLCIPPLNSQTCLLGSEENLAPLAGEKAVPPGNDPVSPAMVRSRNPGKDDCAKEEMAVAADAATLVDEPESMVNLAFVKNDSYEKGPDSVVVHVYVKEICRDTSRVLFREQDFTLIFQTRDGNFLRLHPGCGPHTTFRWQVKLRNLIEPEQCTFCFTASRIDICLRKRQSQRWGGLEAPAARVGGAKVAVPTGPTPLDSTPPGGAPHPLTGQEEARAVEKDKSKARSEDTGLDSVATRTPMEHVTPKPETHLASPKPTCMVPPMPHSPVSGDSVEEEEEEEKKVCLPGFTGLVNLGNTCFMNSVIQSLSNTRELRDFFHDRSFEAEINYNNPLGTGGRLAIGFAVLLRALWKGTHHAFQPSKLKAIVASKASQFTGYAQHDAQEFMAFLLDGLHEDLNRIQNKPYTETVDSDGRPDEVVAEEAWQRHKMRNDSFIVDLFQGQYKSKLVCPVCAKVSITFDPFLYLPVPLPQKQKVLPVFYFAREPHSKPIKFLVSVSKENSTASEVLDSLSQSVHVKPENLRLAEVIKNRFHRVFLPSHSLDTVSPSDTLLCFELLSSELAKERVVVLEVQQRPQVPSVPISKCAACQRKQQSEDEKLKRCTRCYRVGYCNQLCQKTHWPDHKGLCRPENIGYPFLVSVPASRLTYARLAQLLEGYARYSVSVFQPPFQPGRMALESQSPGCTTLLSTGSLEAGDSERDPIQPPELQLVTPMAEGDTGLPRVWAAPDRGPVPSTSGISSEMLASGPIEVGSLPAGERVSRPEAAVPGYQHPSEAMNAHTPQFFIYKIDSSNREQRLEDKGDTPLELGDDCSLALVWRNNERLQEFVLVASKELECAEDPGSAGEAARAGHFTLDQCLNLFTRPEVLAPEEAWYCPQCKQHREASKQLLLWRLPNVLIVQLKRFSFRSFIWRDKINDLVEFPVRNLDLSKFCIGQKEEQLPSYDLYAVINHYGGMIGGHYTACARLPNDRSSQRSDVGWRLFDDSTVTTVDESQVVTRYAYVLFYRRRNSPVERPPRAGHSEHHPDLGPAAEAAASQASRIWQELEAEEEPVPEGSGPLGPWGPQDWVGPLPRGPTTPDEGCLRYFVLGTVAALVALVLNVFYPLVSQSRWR
active: [3]; compound concentration: 200uM -1.13 | [9]; compound concentration: 200uM -2.38 | [10]; compound concentration: 50uM -1.67 | [10]; compound concentration: 200uM -3.32
inactive: [1]; compound concentration: 50uM -0.285 | [1]; compound concentration: 200uM -0.845 | [2]; compound concentration: 50uM -0.191 | [2]; compound concentration: 200uM -0.286 | [3]; compound concentration: 50uM -0.264 | [4]; compound concentration: 50uM 0.00316 | [4]; compound concentration: 200uM -0.0581 | [5]; compound concentration: 50uM -0.218 | [5]; compound concentration: 200uM -0.211 | [6]; compound concentration: 0.78uM 0.0115 | [6]; compound concentration: 1.56uM 0.0325 | [6]; compound concentration: 3.13uM -0.14 | [6]; compound concentration: 6.25uM -0.00117 | [6]; compound concentration: 12.5uM -0.0872 | [6]; compound concentration: 25uM -0.173 | [6]; compound concentration: 50uM -0.131 | [6]; compound concentration: 100uM -0.081 | [6]; compound concentration: 200uM -0.216 | [7]; compound concentration: 0.78uM -0.105 | [7]; compound concentration: 1.56uM -0.0178 | [7]; compound concentration: 3.13uM -0.00588 | [7]; compound concentration: 6.25uM 0.0401 | [7]; compound concentration: 12.5uM -0.0591 | [7]; compound concentration: 25uM -0.121 | [7]; compound concentration: 50uM -0.26 | [7]; compound concentration: 100uM -0.182 | [7]; compound concentration: 200uM -0.339 | [8]; compound concentration: 0.78uM -0.0486 | [8]; compound concentration: 1.56uM -0.0156 | [8]; compound concentration: 3.13uM 0.00736 | [8]; compound concentration: 6.25uM 0.0504 | [8]; compound concentration: 12.5uM -0.0195 | [8]; compound concentration: 25uM -0.0989 | [8]; compound concentration: 50uM -0.0366 | [8]; compound concentration: 100uM -0.126 | [8]; compound concentration: 200uM -0.311 | [9]; compound concentration: 50uM -0.648

OTUD7B (UniProt Q6GQQ9)
Sequence of UniProt Q6GQQ9 (Q6GQQ9 whole entry): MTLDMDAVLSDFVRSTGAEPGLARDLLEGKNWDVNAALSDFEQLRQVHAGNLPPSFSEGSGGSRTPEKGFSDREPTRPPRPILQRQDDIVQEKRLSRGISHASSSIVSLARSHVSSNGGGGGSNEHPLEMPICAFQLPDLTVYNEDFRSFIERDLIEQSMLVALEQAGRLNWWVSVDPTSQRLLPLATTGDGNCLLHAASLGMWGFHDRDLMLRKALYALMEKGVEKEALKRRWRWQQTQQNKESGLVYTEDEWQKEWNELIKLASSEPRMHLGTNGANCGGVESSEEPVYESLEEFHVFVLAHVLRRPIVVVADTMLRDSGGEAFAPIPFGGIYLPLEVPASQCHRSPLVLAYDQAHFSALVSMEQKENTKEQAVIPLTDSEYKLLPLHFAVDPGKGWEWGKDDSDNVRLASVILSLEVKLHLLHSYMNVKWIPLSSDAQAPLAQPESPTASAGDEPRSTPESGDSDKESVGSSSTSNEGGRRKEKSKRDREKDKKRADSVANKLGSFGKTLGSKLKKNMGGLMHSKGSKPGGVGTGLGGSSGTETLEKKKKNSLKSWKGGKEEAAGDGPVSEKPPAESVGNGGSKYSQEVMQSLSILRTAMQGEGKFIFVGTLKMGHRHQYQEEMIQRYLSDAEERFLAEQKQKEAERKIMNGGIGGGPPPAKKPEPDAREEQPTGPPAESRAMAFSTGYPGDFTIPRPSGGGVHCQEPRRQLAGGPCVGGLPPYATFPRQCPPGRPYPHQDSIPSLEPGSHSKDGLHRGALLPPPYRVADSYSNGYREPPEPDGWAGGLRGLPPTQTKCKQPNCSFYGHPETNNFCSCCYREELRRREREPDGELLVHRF
active: [2]; compound concentration: 50uM -1.97 | [2]; compound concentration: 200uM -4.51 | [3]; compound concentration: 200uM -1.65 | [4]; compound concentration: 50uM -4.9 | [4]; compound concentration: 200uM -5.48 | [5]; compound concentration: 50uM -2.66 | [5]; compound concentration: 200uM -4.52 | [6]; compound concentration: 12.5uM -1.66 | [6]; compound concentration: 25uM -2.4 | [6]; compound concentration: 50uM -3.12 | [6]; compound concentration: 100uM -3.17 | [6]; compound concentration: 200uM -3.5 | [7]; compound concentration: 50uM -1.03 | [7]; compound concentration: 100uM -1.55 | [7]; compound concentration: 200uM -2.65 | [8]; compound concentration: 6.25uM -1.39 | [8]; compound concentration: 12.5uM -2.2 | [8]; compound concentration: 25uM -3.03 | [8]; compound concentration: 50uM -3.18 | [8]; compound concentration: 100uM -3.43 | [8]; compound concentration: 200uM -3.45
inactive: [1]; compound concentration: 50uM -0.4 | [1]; compound concentration: 200uM -0.926 | [3]; compound concentration: 50uM -0.537 | [6]; compound concentration: 0.78uM -0.175 | [6]; compound concentration: 1.56uM -0.207 | [6]; compound concentration: 3.13uM -0.537 | [6]; compound concentration: 6.25uM -0.893 | [7]; compound concentration: 0.78uM -0.133 | [7]; compound concentration: 1.56uM -0.0966 | [7]; compound concentration: 3.13uM -0.116 | [7]; compound concentration: 6.25uM -0.27 | [7]; compound concentration: 12.5uM -0.226 | [7]; compound concentration: 25uM -0.495 | [8]; compound concentration: 0.78uM -0.224 | [8]; compound concentration: 1.56uM -0.562 | [8]; compound concentration: 3.13uM -0.851 | [9]; compound concentration: 50uM -0.0276 | [9]; compound concentration: 200uM -0.501 | [10]; compound concentration: 50uM -0.433 | [10]; compound concentration: 200uM -0.824
